Consider 20 compounds from PubChem BioAssay (EPA / NIEHS).

The source made the active and inactive calls. How the source made its calls: active means hit-call score of the fitted dose curve at least 0.9, where 1 is the maximum; inactive means score below 0.9.

A short description of assay [1]: APR_HepG2_P-H2AX_72hr: Apredica 72-hour HepG2 Assay for H2AX Phosphorylation (AID 2282916).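 Further: phospho-histone H2A.x immunostain intensity per cell marking DNA damage.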 To be noted: imaging, actives raise or lower the signal. In short, it runs like this:
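Readout: phospho-H2A.x immunofluorescence (FITC secondary) plus Hoechst nuclear stain, high-content imaging at 20x, six fields/well. HepG2, 72 hr compound exposure, 0.39–200 uM, final DMSO 0.5% v/v. Gain or loss fitted relative to DMSO baseline.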

Assay [2] can be described thus: APR_HepG2_MitoMembPot_72hr: Apredica 72-hour HepG2 Assay for Mitochondrial Membrane Potential (AID 2282917). Particulars: imaging, actives raise or lower the signal. An outline of the steps: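 Membrane potential read by MitoTracker Red CMXRos (250 nM, 30 min, pre-fixation) fluorescence imaging of HepG2 after 72 hr exposure. Ten concentrations, 0.39–200 uM, duplicate wells, 0.5% DMSO; fitted in both directions against DMSO baseline.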

Assay [3] in a line: APR_HepG2_MitoticArrest_72hr: Apredica 72-hour HepG2 Assay for Mitotic Arrest (AID 2282918). Particulars: high-content imaging, actives raise or lower the signal. An outline of the steps:
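High-content imaging of fixed human HepG2 cells after 72 h compound exposure (0.39–200 uM, duplicates, 0.5% DMSO); mitotic arrest scored from phospho-histone H3 and nuclear Hoechst staining relative to DMSO.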

A short description of assay [4]: APR_HepG2_MicrotubuleCSK_72hr: Apredica 72-hour HepG2 Assay for Microtubule CSK Stabilty (AID 2282919). To be noted: HepG2 microtubule cytoskeleton, high-content imaging, actives raise or lower the signal. An outline of the steps: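 High-content imaging of alpha-tubulin staining in fixed HepG2 cells after 72 hr treatment with ten concentrations from 0.39 to 200 uM (0.5% DMSO). Fitting was bidirectional against DMSO; taxol served as positive control.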

Assay [5] in a line: APR_HepG2_P-H2AX_24hr: Apredica 24-hour HepG2 Assay for H2AX Phosphorylation (AID 2282920). Particulars: high-content imaging, actives raise or lower the signal. In short, it runs like this: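 High-content imaging of phospho-histone H2A.x immunofluorescence, nuclei counterstained with Hoechst 33342, in fixed HepG2 cells. Compounds ran 0.39–200 uM in duplicate for 24 h, final DMSO 0.5%. Signal change fitted both directions against DMSO.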

Assay [6] can be described thus: APR_HepG2_StressKinase_72hr: Apredica 72-hour HepG2 Assay for Stress Kinase (AID 2282921). Particulars: HepG2 stress kinase (phospho-c-Jun) imaging, actives raise or lower the signal. In short, it runs like this: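 Phospho-c-Jun immunofluorescence measured by high-content imaging at 20x, six fields per well; bidirectional curve fitting against DMSO as baseline. Dosing: 0.39–200 uM, 72 h, 0.5% DMSO final.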

A short description of assay [7]: APR_HepG2_StressKinase_24hr: Apredica 24-hour HepG2 Assay for Stress Kinase (AID 2282922). To be noted: HepG2 stress kinase (phospho-c-Jun) imaging, actives raise or lower the signal. An outline of the steps:
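High-content imaging of phospho-c-Jun immunofluorescence in fixed, permeabilized HepG2 cells after 24 h dosing. Ten concentrations, 0.39 to 200 uM, run in duplicate at 0.5% v/v DMSO; gain or loss of signal versus DMSO.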

Assay [8] is described as follows: APR_HepG2_p53Act_72hr: Apredica 72-hour HepG2 Assay for p53 Activation (AID 2282923).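 Further: average cellular p53 protein immunofluorescence intensity in HepG2 cells.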 To be noted: high-content imaging, actives raise or lower the signal. An outline of the steps:
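Readout: p53 immunofluorescence quantified by automated high-content imaging at 20x, six fields per well, nuclei located via Hoechst. Dosing ran 72 hr over ten concentrations from 0.39 to 200 uM; bidirectional curve fitting against DMSO baseline.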

A short description of assay [9]: APR_HepG2_MitoMass_72hr: Apredica 72-hour HepG2 Assay for Mitochondrial Mass (AID 2282924).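 Further: MitoTracker Red CMXRos stain intensity per cell imaged as mitochondrial mass.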 To be noted: high-content imaging, actives raise or lower the signal. An outline of the steps: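 Readout is imaged MitoTracker Red (250 nM, 30 min, pre-fixation) signal, fitted bidirectionally against DMSO baseline. Human HepG2 liver cells received compound 0.39–200 uM in duplicate for 72 hr, final DMSO 0.5%.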

Assay [10] is described as follows: APR_HepG2_NuclearSize_72hr: Apredica 72-hour HepG2 Assay for Nuclear Size (AID 2282925). To be noted: high-content imaging, actives raise or lower the signal. In short, it runs like this:
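Nuclear size was read by high-content imaging of Hoechst 33342 stain after formaldehyde fixation. Compounds ran 72 h on HepG2 at 0.39 to 200 uM, with final DMSO 0.5% v/v. Curves fitted both directions relative to DMSO control.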

Consider `COc1ccc(OC(F)(F)F)cc1CN[C@H]1CCCN[C@H]1c1ccccc1`, for which the AC50 (as a rule, the concentration giving half of the maximal activity seen) was 28.3 µM (active) in [1]; 55.9 µM (active) in assay [2]; 17.7 µM (active) in assay [3]; 32.6 µM (active) in assay [5]; 28.8 µM (active) in assay [6]; 24.3 µM (active) in assay [8]. Further, the AC50 in assay [9] is 62.3 µM (active). Also, the outcome in [4], in assay [7] and in assay [10] was inactive.

Regarding `NC(=Nc1ccccc1)Nc1ccccc1`, the concentration at half-maximal activity (AC50) was 22.4 µM (active) in [1]; 22.8 µM (active) in assay [3]; 34 µM (active) in assay [4]; 10.3 µM (active) in assay [6]; 23.4 µM (active) in [8]. The call in assay [2], in [5], in assay [7], in assay [9] and in [10] was inactive.

For the compound `Cc1cc(Cc2ccc(N)c(C)c2)ccc1N`, the result in assay [1], in assay [2], in assay [3], in assay [4], in [5] and in assay [6] was inactive. Besides, the compound was classed as inactive in [7], in assay [8] and in assay [10]. Besides, the AC50 in assay [9] was 67.3 µM (active).

In the case of `COc1ccc(C(=O)Nc2nc3ccccc3c(NCc3ccccc3)c2C#N)cc1`, the concentration at half-maximal activity (AC50) in assay [1] was 47.8 µM (active); in [2], 1.45 µM (active); in assay [3], 108 µM (active); in [5], 106 µM (active); in assay [9], 5.59 µM (active); in [10], 113 µM (active). The call in assay [4], in assay [6], in assay [7] and in assay [8] was inactive.

`OCC(O)CO`: the compound was called inactive in [1], in [2], in [3], in [4], in assay [5] and in assay [6]. In addition, the compound was called inactive in assay [7], in assay [8], in assay [9] and in [10].

`COC(=O)CCCC(=O)OC`: the compound was called inactive in assay [1], in assay [2], in [3], in [4], in assay [5] and in assay [6]. Besides, the call in assay [7], in [8], in assay [9] and in [10] was inactive.

Turning to `CCCCCCCCCC[N+](C)(C)[O-]`, the compound was called inactive in assay [1], in assay [4], in [5], in assay [6], in [7] and in assay [8]. Besides, the call in [9] and in assay [10] was inactive. In addition, the half-maximal activity concentration (AC50) was 169 µM (active) in assay [2] and 75 µM (active) in [3].

In the case of `O=C(O)c1[nH]n(-c2ccc(S(=O)(=O)O)cc2)c(=O)c1N=Nc1ccc(S(=O)(=O)O)cc1`, the result in assay [1], in [2], in assay [3], in assay [4], in assay [5] and in [6] was inactive. In addition, the result in [7], in assay [8], in assay [9] and in [10] was inactive.

With `CN(C)CCCN(C)CCCN(C)C`, the call in [1], in assay [2], in [3], in assay [4], in assay [5] and in assay [6] was inactive. For the same compound, the compound was called inactive in assay [7], in [8], in assay [9] and in [10].

With `O=C1c2c(O)cccc2Cc2cccc(O)c21`, the outcome in [1], in assay [3], in [4], in [5], in [6] and in assay [7] was inactive. The outcome in assay [8], in assay [9] and in assay [10] was inactive. Also, in assay [2], the AC50 was 19.3 µM (active).

`Cc1cc(SC2=C(O)C[C@@](CCc3ccc(N)cc3)(C(C)C)OC2=O)c(C(C)(C)C)cc1CO`: the outcome in assay [1], in assay [2], in assay [3], in [4], in assay [5] and in [6] was inactive. In addition, the compound was classed as inactive in [7], in assay [8], in assay [9] and in assay [10].

On to `S=c1[nH]c2ccccc2s1`, for which the result in assay [1], in [3], in [4], in assay [5], in assay [6] and in [7] was inactive. The compound was called inactive in [8], in assay [9] and in [10]. In [2], the AC50 is 97.3 µM (active).

As to `CCCCC(CC)COC(=O)CCCCCCCC(=O)OCC(CC)CCCC` (stereo not given), the compound was classed as inactive in assay [1], in assay [2], in [3], in assay [4], in [5] and in assay [6]. In addition, the call in assay [7], in assay [8], in assay [9] and in assay [10] was inactive.

On to `CN(C)C(=O)NC1(c2ccccc2)CCN(CC[C@@]2(c3ccc(F)c(F)c3)CN(C(=O)c3ccccc3)CCO2)CC1`, for which the half-maximal activity concentration (AC50) was 91.8 µM (active) in assay [1]; 86 µM (active) in assay [3]; 82.9 µM (active) in assay [4]; 104 µM (active) in [6]; 97.7 µM (active) in [8]. Further, the compound was classed as inactive in assay [2], in assay [5], in assay [7], in assay [9] and in assay [10].

Consider `O=C(O)CC(O)(CC(=O)O)C(=O)O`, for which the outcome in [1], in assay [2], in assay [3], in assay [4], in [5] and in [6] was inactive. Moreover, the result in assay [7], in assay [8], in assay [9] and in [10] was inactive.

As for `CCCCCCCC(=O)OC`, the compound was classed as inactive in assay [1], in assay [2], in assay [3], in [4], in assay [5] and in assay [6]. The result in assay [7], in assay [8], in assay [9] and in assay [10] was inactive.

Consider `CCCCc1nc2cccnc2n1Cc1ccc(-c2ccccc2-c2nnn[nH]2)cc1`, for which the compound was classed as inactive in [1], in [2], in assay [6], in [7], in assay [8] and in assay [10]. Further, the half-maximal activity concentration (AC50) in assay [3] is 67.1 µM (active); in assay [4] it was 94.4 µM (active); in assay [5], 48.6 µM (active); in assay [9], 118 µM (active).

Turning to `Cc1ccc(C(C)(C)C)c(O)c1`, the AC50 in [1] was 105 µM (active); in [2] it was 111 µM (active); in assay [3], 100 µM (active); in [5], 110 µM (active). Moreover, the compound was classed as inactive in assay [4], in assay [6], in [7], in assay [8], in assay [9] and in assay [10].

Take `CCOCCOCCO`: the compound was called inactive in assay [1], in assay [2], in assay [3], in [4], in assay [5] and in assay [6]. Moreover, the compound was classed as inactive in [7], in assay [8], in assay [9] and in [10].

Consider `CCc1nc(N)nc(N)c1-c1ccc(Cl)cc1`, for which the AC50 in [1] is 67.6 µM (active); in assay [3], 110 µM (active); in assay [8] it was 3.77 µM (active). Moreover, the call in assay [2], in assay [4], in [5], in assay [6], in assay [7] and in [9] was inactive. Moreover, the result in assay [10] was inactive.
